Among the data in PubChem BioAssay (NCI) are growth values, retold here.

The panel holds about 83,000 compounds, 20% with a hit somewhere; the sample as a whole holds those more often.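 The test compound was applied at a single concentration to cells in 96-well plates for 48 hours, and percent growth was recorded.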 Values without a mark were called inactive. Activity calls are given as the source filed them.

The test system of the assay is SW-620 colon. The assay can be described thus: NCI-60 one-dose screen, 48 h (100 = growth as untreated, 0 = no growth, -100 = all killed). The following applies: 10 µM unless noted. The protocol: Growth inhibition of the SW-620 human tumor cell line is measured as a screen for anti-cancer activity. Cells are grown in 96 well plates and exposed to the test compound for 48 hours. Compounds are tested at a single concentration, which is 10^-5 M for most compounds. The reported endpoint is percent growth (GI% or GIPRCNT), where numbers from 0 - 100% represent growth inhibition, and numbers from -100% - 0 represent cell death. For example, a value of 40 represents 60% growth inhibition. A value of 0 means no net growth occurred over the course of the experiment. A value of -40 indicates 40% of cells at the beginning of the experiment died by the end of the experiment. A value of -100 means all cells are dead at the end of the experiment.
NCI-60 Human Tumor Cell Lines Screen was performed using the standard one-dose NCI protocol, which is described in more detail at https://dtp.cancer.gov/discovery_development/nci-60/default.htm.
Compounds with GIPRCNT values below 10 were considered active. Activity score was based on GIPRCNT using the following formula: […]
Score is 0 for GIPRCNT values of 100 or above, 50 for GIPRCNT values of 0, and 100 for GIPRCNT values of -100.
As for `Cc1nn(-c2ccc(-c3ccc(OC(F)(F)F)cc3)cc2)c2nc(-c3ccccc3)nc(N)c12`, the growth was 81.3%.
The same measure for `C#C[C@@]1(O)[C@@H](CO)O[C@@H](n2cc(-c3ccco3)c3c(N)ncnc32)[C@@H]1O`: 63.5%; for `CCCCC(=O)Nc1c(C(=O)Nc2ccccc2)sc2nc3c(cc12)C(OC(=O)CCCC)CCC3` (stereo not given): 50.1%.
On to `O=C(Nc1cc(Br)ccn1)c1cc2cc(Nc3nc(-c4ccccc4)nc4ccccc34)ccc2oc1=O`, for which the growth was 104%.
The same measure for `Nc1c(C(=O)c2ccccc2)sc2nc(-c3cc4ccccc4o3)cc(-c3ccc(Cl)cc3)c12`: 118%; for `C[C@H]1[C@H](C)CC[C@]2(C(=O)OCCOCCOCC[P+](c3ccccc3)(c3ccccc3)c3ccccc3)CC[C@]3(C)C(=CC[C@@H]4[C@@]5(C)CC[C@H](OC(=O)C(Cl)Cl)C(C)(C)[C@@H]5CC[C@]43C)[C@H]12`: 12.5%.
The same measure for `COc1ccc2nc3c(n2c1)C(=O)C(=O)c1ccccc1-3`: -61.8% (active); for `S=C(Nc1ccc(Cl)cc1)c1ccccn1`: 100%.
The same measure for `O=C1Nc2ccccc2C12C=C(c1ccccc1)Nc1c2c(-c2ccccc2)nn1-c1ccccc1` (stereo not given): 75.6%; for `C=C(C)[C@@H]1CC[C@]2(C(=O)OCCCC[P+](c3ccccc3)(c3ccccc3)c3ccccc3)CC[C@]3(C)[C@H](CC[C@@H]4[C@@]5(C)CC[C@H](OC(=O)C(Cl)Cl)C(C)(C)[C@@H]5CC[C@]43C)[C@@H]12`: 0.909% (active); for `Cc1nc(C)c(C)nc1C`: 103%.
For `COc1cc2c(cc1OCCCOc1cc3c(cc1OC)C(=O)N1CC(F)(F)C[C@H]1C=N3)N=C[C@@H]1CC(F)(F)CN1C2=O`, the growth was 1.84% (active).
With `N#Cc1c(-c2ccc(F)cc2)nc(N=Nc2c(O)[nH]c3ccccc23)nc1N1CCOCC1`, the growth is 66.7%.
The figure for `COc1c(O)cc2oc3cc(O[C@@H]4OC(C)[C@@H](O)[C@H](O)C4O)c(CC=C(C)C)c(O)c3c(=O)c2c1CC=C(C)C` (stereo not given in full) is 101%.
The figure for `COc1cc(NCC(=O)Nc2cc(Nc3cccc(C(F)(F)F)c3)ncn2)c(Cl)c(OC)c1Cl` is 104%.
Turning to `CCCCCCCc1n(Cc2ccc3ccccc3c2)c2ccccc2[n+]1Cc1ccc2ccccc2c1`, the growth was -80% (active).
The figure for `CC(=O)Oc1c2c(nc3c1c1ccccc1n3Cc1ccccc1)-c1ccccc1C2` is 98.8%; for `C=C1C(=O)O[C@H]2[C@H]1CC/C(COC(=O)CCCCCCCCC(=O)OC/C1=C/CC[C@@]3(C)O[C@H]3[C@H]3OC(=O)C(=C)[C@@H]3CC1)=C\CC[C@@]1(C)O[C@@H]21` it is 2.58% (active); for `COc1ccc(-c2cc(-c3nnc(SCC(=O)Nc4ccc(C(C)=O)cc4)o3)c3ccccc3n2)cc1` it is 5.51% (active).
The figure for `C=C1C(=O)O[C@H]2[C@H]1CC/C(COC(=O)NCc1nc3ccccc3[nH]1)=C\CC[C@@]1(C)O[C@@H]21` is 25.2%; for `CC[C@]12C=CCN3CC[C@@]4(c5cc(NC(=O)CCC(=O)O[C@H]6CC[C@H]7[C@@H]8CC[C@H]9CC(=O)CC[C@]9(C)[C@H]8CC[C@]67C)c(OC)cc5N(C)[C@H]4[C@@](O)(C(=O)OC)[C@@H]1OC(C)=O)[C@@H]32` it is 85.6%; for `C=C(C)[C@@H]1CC[C@]2(C(N)=O)CC[C@]3(C)[C@H](CC[C@@H]4[C@@]5(C)CCCNC(C)(C)[C@@H]5CC[C@]43C)[C@@H]12` it is 75.5%.
Consider `C=C(C)[C@@H]1CC[C@]2(C(=O)NCCCO)CC[C@]3(C)[C@H](CC[C@@H]4[C@@]5(C)CCCNC(C)(C)[C@@H]5CC[C@]43C)[C@@H]12`, for which the growth is 74.9%.
The figure for `COc1ccc(/C=C/C(=O)/C=C(/C=C/c2ccc(OC)c(OC)c2)OB(F)F)cc1OC` is -21.8% (active); for `COc1cc2nc3c(=O)n(-c4ccc(C#N)cc4)cnn3c(=O)c2cc1OC` it is 95.3%.
Take `C=C1C(=O)O[C@H]2[C@H]1CC/C(COC(=O)CCCCCCC(=O)OC/C1=C/CC[C@@]3(C)O[C@H]3[C@H]3OC(=O)C(=C)[C@@H]3CC1)=C\CC[C@@]1(C)O[C@@H]21`: the growth is 14.8%.
The same measure for `COc1ccc([C@H]2[C@@H](F)C(=O)N2c2cc(OC)c(OC)c(OC)c2)cc1F`: 28.7%; for `C#CCN1C(=O)c2ccccc2N(CC#C)C12CCN(Cc1cn(CC(=O)Nc3ccccc3C(N)=O)nn1)CC2`: 94%.
The figure for `O=c1c2ccccc2oc2ccc(OCCCCCN3CCCCCC3)cc12` is 77.7%; for `O=C1C(=O)c2c(nc3ccc(C(F)(F)F)cn23)-c2ccccc21` it is -60.4% (active); for `CC1(C)Cc2c(Br)c(Br)c(Br)c(OCC(O)CN3CCOCC3)c2O1` (stereo not given) it is 94.5%.
Consider `COc1cc(C2=NN(C=O)C(c3cccc(Nc4ccnc5cc(C(F)(F)F)ccc45)c3)C2)cc(OC)c1OC` (stereo not given), for which the growth is 64.6%.
The figure for `NCCCn1c2c(c3cc(-c4ccn[nH]4)ccc3c1=O)C(=O)c1ccccc1-2` is 24.6%; for `C=C1C(=O)O[C@H]2[C@H]1CC/C(COC(=O)n1ccnc1)=C\CC[C@@]1(C)O[C@@H]21` it is 71.2%.
As for `CC(=O)OCC1SC(OC(C)=O)C(NC(=O)/C=C/CCl)C(OC(C)=O)C1OC(C)=O` (stereo not given), the growth is 107%.
The figure for `CCOC(=O)c1c(C(F)(F)F)n([O-])c2ccc(Cl)cc2[n+]1=O` is -64.7% (active).
The figure for `CC1CCCN(CCCCCOc2ccc3oc4ccc(Cl)cc4c(=O)c3c2)C1` (stereo not given) is 56.6%; for `COc1ccc2nc(-c3ccc(Cl)cc3)cc(-c3nnc(SC/C(=N/O)c4ccccc4)o3)c2c1` it is 26.5%; for `COC1=CC2C=C(C3N(c4ccccc4)NC(=O)[C@@H]4CCCN34)C(=O)NC2C=C1` (stereo not given in full) it is 105%.
The same measure for `Cc1ccc(CS/C(=C\c2ccc([N+](=O)[O-])cc2)C(=O)c2ccc(F)cc2)cc1`: -11.5% (active).
